This is one part of a sample in which hits are shown more often than they occur.
PglD inh: blocks C. jejuni PglD acetyltransferase activity. inhibition, % at 12.5 µM. purified PglD enzyme, DTNB colorimetric CoA detection. AID 602405. 0.098% of 360,000 active; in the data active means inhibition above about 16%, passing the limit was not always enough; inconclusive means no clear call, values can overlap the other calls
ARNT-TACC3 inh: ARNT/TACC3 interaction disruption. AlphaScreen His-ARNT PAS-B/GST-TACC3 binding, luminescence; TACC3 fragment carries E629A point mutation. inhibition, % at 9.99 µM. 0.66% of 390,000 active. AID 623870;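 active means mean inhibition of replicates at least 50% and at least half of replicates each reaching 50%; inconclusive means half or more replicates reach 50% but mean below 50%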
ALR H2O2 inh: human ALR oxidase inhibition via reduced H2O2; AID 485317; inhibition, % (test concentration not listed); P55789; purified ALR, DTT oxidation, H2O2 HRP-luminol luminescence; 3.8% of 290,000 active;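 active means mean replicate inhibition above about 79%, with every replicate also reaching it, limit read from the data; inconclusive means only one of the two criteria met; inactive means mean below limit and not every replicate reaching it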
Target sequence (P55789 whole entry, looked up): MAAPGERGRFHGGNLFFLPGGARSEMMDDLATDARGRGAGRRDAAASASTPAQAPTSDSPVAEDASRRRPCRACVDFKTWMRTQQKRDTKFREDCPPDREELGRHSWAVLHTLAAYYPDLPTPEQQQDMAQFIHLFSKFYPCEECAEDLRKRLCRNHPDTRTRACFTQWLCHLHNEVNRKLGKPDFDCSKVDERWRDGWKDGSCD
PDI turbidity: inhibitors of human protein disulfide isomerase | P07237 | PDI insulin aggregation turbidity, A650, 90 min | inhibition, % at 10 µM | 0.052% of 350,000 active | AID 588391;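 active means mean inhibition across replicates of 30% or more, whatever share of single replicates reach that level; inconclusive means mean inhibition below 30% while every single replicate reaches 30%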
NRP1-CendR mod: alters CendR peptide binding to human NRP-1 | FAM-RPARPAR peptide binding to NRP-1, fluorescence polarization | 0.85% of 360,000 active | O14786 | inhibition, % at 25 µM;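 active means inhibition or corrected inhibition above about 18%, plus a signal ratio from 0.5 to 1.5, limit read from the data, passing the limit was not always enough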
ERp5 block: ERp5 (human) disulfide isomerase inhibition. 0.05% of 350,000 active. Q15084. inhibition, % at 9.99 µM. ERp5 insulin aggregation, absorbance 650 nm, 90 min. AID 651711;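 active means mean replicate inhibition above about 25%, with every replicate also reaching it, limit read from the data, passing the limit was not always enough; inconclusive means only one of those two criteria met; inactive means neither criterion met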
Target sequence (Q15084 whole entry, looked up): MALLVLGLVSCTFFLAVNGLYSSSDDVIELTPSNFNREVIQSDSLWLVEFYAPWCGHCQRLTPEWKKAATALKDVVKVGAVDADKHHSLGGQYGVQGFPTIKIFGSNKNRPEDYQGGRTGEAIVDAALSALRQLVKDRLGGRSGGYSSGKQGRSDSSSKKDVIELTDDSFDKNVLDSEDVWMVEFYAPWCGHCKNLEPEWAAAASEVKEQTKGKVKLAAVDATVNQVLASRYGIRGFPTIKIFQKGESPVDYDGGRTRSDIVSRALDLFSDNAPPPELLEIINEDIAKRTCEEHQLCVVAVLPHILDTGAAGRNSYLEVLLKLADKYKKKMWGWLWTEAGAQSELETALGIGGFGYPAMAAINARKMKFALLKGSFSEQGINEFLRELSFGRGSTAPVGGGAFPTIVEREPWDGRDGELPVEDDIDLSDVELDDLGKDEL
A number is an active result.

For Cc1ccc(S(=O)(=O)N(CCC(=O)Nc2ccc(OC(F)(F)F)cc2)c2ccccc2)cc1 the results were ARNT-TACC3 inh inactive, ALR H2O2 inh inactive, PDI turbidity inactive and NRP1-CendR mod 39.6.
Oc1cccc(Nc2ncnc3ccccc23)c1 was read as ARNT-TACC3 inh inactive, ALR H2O2 inh inactive, PDI turbidity inactive, NRP1-CendR mod inactive and ERp5 block inactive.
Screening COc1cccc(Nc2ccc(N3CCCCC3)cc2)c1OC returned PglD inh inactive, ARNT-TACC3 inh inactive, ALR H2O2 inh 99.6, PDI turbidity inactive, NRP1-CendR mod inactive and ERp5 block inactive.
Screening COc1ccc(NC(=O)CSc2nc3[nH]ncc3c(=O)[nH]2)cc1OC returned PglD inh inactive, ARNT-TACC3 inh inactive, ALR H2O2 inh 96, PDI turbidity inactive, NRP1-CendR mod inactive and ERp5 block inactive.
For Cc1ccc(Cn2c(=N)n(CC(O)COc3ccccc3)c3ccccc32)cc1 (stereo unspecified) the results were ARNT-TACC3 inh inactive, ALR H2O2 inh inactive, PDI turbidity inactive, NRP1-CendR mod 24 and ERp5 block inactive.
For COC(=O)COc1cccc2c(=O)n(CC(=O)N3CCCc4ccccc43)ccc12 the results were PglD inh inactive, ARNT-TACC3 inh inactive, ALR H2O2 inh 89, NRP1-CendR mod inactive and ERp5 block inactive.
For COc1ccc(OC)c(/C(C)=N/Nc2ccc(C(=O)O)cc2)c1 the results were PglD inh inactive, ALR H2O2 inh 98.8, PDI turbidity inactive, NRP1-CendR mod inactive and ERp5 block inactive.
Screening Cc1cccc(C(=O)N2CCCC(Nc3ccc(F)c(F)c3)C2)n1 (stereo unspecified) returned PglD inh inactive, ARNT-TACC3 inh inactive, ALR H2O2 inh inactive, PDI turbidity inactive, NRP1-CendR mod inactive and ERp5 block inactive.
C=CCn1c(SCC(=O)Nc2ccc(Br)cc2)nc(O)c(CC)c1=O was read as PglD inh inactive, ARNT-TACC3 inh inactive, ALR H2O2 inh 98, PDI turbidity inactive, NRP1-CendR mod inactive and ERp5 block inactive.
CN(C)c1ccc(-c2cc(O)c3ncccc3c2)cc1 was read as PglD inh inactive, ARNT-TACC3 inh inactive, ALR H2O2 inh inactive, PDI turbidity inactive, NRP1-CendR mod inactive and ERp5 block inactive.
`CCCN(C)C[C@H]1Oc2cc(-c3cccc(OC)c3)ccc2S(=O)(=O)N([C@H](C)CO)C[C@H]1C` gave PglD inh inactive, ARNT-TACC3 inh inactive and ERp5 block inactive.
`O=C([C@H]1[C@H](CO)[C@H]2Cn3c(ccc(-c4cccnc4)c3=O)[C@@H]1N2CCC(F)(F)F)N1CCCCC1` gave PglD inh inactive, ARNT-TACC3 inh inactive and ERp5 block inactive.
CC1CN(C2CCCCC2)c2nc3c(c(=O)[nH]c(=O)n3C)n2C1 (stereo unspecified) was read as PglD inh inactive, ARNT-TACC3 inh inactive, ALR H2O2 inh 95, PDI turbidity inactive and NRP1-CendR mod inactive.
COCC#Cc1cnc2c(c1)C(=O)N([C@H](C)CO)C[C@H](C)[C@@H](CN(C)C(=O)Cc1cccnc1)O2 was read as PglD inh inactive, ARNT-TACC3 inh inactive and ERp5 block inactive.
Screening COc1cc(C2Oc3cc(C4Oc5cc(O)cc(O)c5C(=O)C4O)ccc3OC2CO)ccc1O (stereo unspecified) returned PglD inh inactive, ARNT-TACC3 inh inactive, ALR H2O2 inh inactive, PDI turbidity inactive, NRP1-CendR mod inactive and ERp5 block inactive.
`Cc1ccc(SCCC(=O)NCc2ccco2)cc1` gave PglD inh inactive, ARNT-TACC3 inh inactive, ALR H2O2 inh inactive, PDI turbidity inactive and NRP1-CendR mod inactive.
Screening Cn1cnc(S(=O)(=O)N[C@@H]2CC[C@@H](CC(=O)N3CCN(c4ccccc4)CC3)O[C@H]2CO)c1 returned PglD inh inactive, ARNT-TACC3 inh inactive and ERp5 block inactive.
Screening O=C(O)CCc1ccc(-c2cccs2)n1NC(=O)c1ccc(Cl)cc1 returned PglD inh inactive, ARNT-TACC3 inh inactive, ALR H2O2 inh 98.5, PDI turbidity inactive and NRP1-CendR mod inactive.
`O=C(Cn1ncc(Cl)c(Cl)c1=O)NCC1CCCCC1` gave PglD inh inactive, ARNT-TACC3 inh inactive, ALR H2O2 inh 95.0, PDI turbidity inactive, NRP1-CendR mod inactive and ERp5 block inactive.
`CO[C@H]1CC[C@@H]2CCN(C)C(=O)[C@@H](C)CN(C)C(=O)c3cccc(C#N)c3OC[C@H]1O2` gave PglD inh inactive, ARNT-TACC3 inh inactive and ERp5 block inactive.
For CCCCCCCCN1[C@@H](CC(=O)O)c2cc(C(F)(F)F)ccc2S1(=O)=O the results were PglD inh inactive, ALR H2O2 inh 98, PDI turbidity inactive, NRP1-CendR mod inactive and ERp5 block inactive.
Cc1ccc(OCCCC(=O)NCc2ccco2)c(C)c1 was read as ALR H2O2 inh 95.
`CCOC(=O)C1(Cc2cccc(F)c2)CCN(Cc2ccon2)CC1` gave ARNT-TACC3 inh inactive, ALR H2O2 inh inactive, PDI turbidity inactive, NRP1-CendR mod 30 and ERp5 block inconclusive.
COCC(=O)N1CC2(C1)[C@H](c1ccc(-c3ccc(F)cc3)cc1)[C@@H](CO)N2C(C)=O was read as ERp5 block inactive.
COc1ccc(N(CC(O)CN2CCCCC2)S(=O)(=O)c2ccc(C)cc2)cc1 (stereo unspecified) was read as PglD inh inactive, ARNT-TACC3 inh inactive, ALR H2O2 inh inactive, PDI turbidity inactive and NRP1-CendR mod 24.
Screening CCOc1ccc(/C=N/Nc2nc(N3CCCC3)nc(N3CCCC3)n2)cc1OC returned PglD inh inactive, ARNT-TACC3 inh inactive, ALR H2O2 inh inactive, PDI turbidity inactive, NRP1-CendR mod inactive and ERp5 block inactive.
`COc1ccccc1NC(=O)N1C[C@@H]2[C@H](c3ccccc31)[C@H](CO)N2C(=O)C1CCCC1` gave PglD inh inactive, ARNT-TACC3 inh inactive and ERp5 block inactive.
For O=C(NNS(=O)(=O)c1ccc([N+](=O)[O-])cc1)c1ccc2ccccc2c1O the results were PglD inh inactive, ARNT-TACC3 inh inactive, ALR H2O2 inh 98, PDI turbidity inactive, NRP1-CendR mod inactive and ERp5 block inactive.
`C=CCn1c(SCC(=O)Nc2ccccc2OC)nc(O)c(CC)c1=O` gave PglD inh inactive, ARNT-TACC3 inh inactive, PDI turbidity inactive and NRP1-CendR mod inactive.
For Oc1cccc(NC(=S)Nc2ccccc2)c1 the results were PglD inh inactive, ARNT-TACC3 inh inactive, ALR H2O2 inh inactive, PDI turbidity inactive, NRP1-CendR mod inactive and ERp5 block inactive.
For CCC1CCCCN1S(=O)(=O)c1ccc(C(=O)Nc2nnc(-c3cccs3)o2)cc1 (stereo unspecified) the results were ARNT-TACC3 inh inactive, ALR H2O2 inh 98, PDI turbidity inactive and NRP1-CendR mod inactive.
Screening Cc1noc(C)c1NC(=O)Nc1ccc2c(c1)C(=O)N([C@@H](C)CO)C[C@H](C)[C@H](CN(C)Cc1ccncc1)OCCCC[C@@H](C)O2 returned PglD inh inactive, ARNT-TACC3 inh inactive and ERp5 block inactive.
For NC(=O)OCC(COC(N)=O)c1ccccc1 the results were PglD inh inactive, ARNT-TACC3 inh inactive, ALR H2O2 inh inactive, PDI turbidity inactive, NRP1-CendR mod inactive and ERp5 block inactive.

Bioassay records: PubChem, several laboratories
